Where “and” joins values, the source holds several entries; their conditions need not be identical. Identical values can stand only once. The whole screen tested about 100,000 compounds, of which about 930 (0.93%) were called active. Rule as the data show it: active = inhibition mostly above about 56% (no sharp cut-off); inactive = mostly below about 77%. The full list was thinned out, with actives kept by preference. The source holds several records for some structures; these can differ, active in one and inactive in another.

This experiment deals with Salicylate synthase (Mycobacterium tuberculosis (strain CDC 1551 / Oshkosh)) (UniProt P9WFX0). Briefly: MbtI salicylate synthase inhibitors, primary screen, biochemical, fluorescence intensity (AID 493033). Conditions: purified MbtI enzyme, fluorescence intensity read-out, stronger effect = higher value, concentration not given here.
Chain of Salicylate synthase (Mycobacterium tuberculosis (strain CDC 1551 / Oshkosh)) (P9WFX0 whole entry, looked up): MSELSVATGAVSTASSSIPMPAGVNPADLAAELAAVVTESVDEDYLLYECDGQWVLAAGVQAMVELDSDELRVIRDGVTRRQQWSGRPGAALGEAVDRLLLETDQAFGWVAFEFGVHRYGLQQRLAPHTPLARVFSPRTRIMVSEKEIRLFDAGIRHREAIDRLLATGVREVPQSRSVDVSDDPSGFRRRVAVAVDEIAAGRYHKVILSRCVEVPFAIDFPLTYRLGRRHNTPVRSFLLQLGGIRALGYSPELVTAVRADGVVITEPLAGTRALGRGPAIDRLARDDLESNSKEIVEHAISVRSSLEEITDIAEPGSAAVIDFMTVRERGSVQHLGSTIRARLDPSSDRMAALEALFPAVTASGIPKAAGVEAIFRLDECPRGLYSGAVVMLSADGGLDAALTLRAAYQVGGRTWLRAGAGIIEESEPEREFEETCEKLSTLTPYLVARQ
The term inhibition denotes the drop in the measured response relative to a control, in per cent. For the molecule `CC(C)Sc1n[nH]c(=S)n1N`, the inhibition was 98.2% (active).
As for `COc1ccc(OCCCC(=O)NNc2ccccc2)cc1`, the figure is -1.15% (inactive); as for `O=C1C=CC(=O)N1Cc1ccc(Cl)cc1`, 71.7% (active); as for `CN(C(=O)CSc1cccc[n+]1[O-])C1CCCCC1`, 2.9% (inactive).
For `O=C(O)C1=Cc2sc3c(c2CS1)CCCC3`, the inhibition is 95.4% (inactive).
As for `Cc1ccc(NC(=O)COC(=O)C2CCC2)cc1Cl`, the figure is -5.6% (inactive); as for `CCOC(=O)c1cc(-c2ccccc2)no1`, -8.95% (inactive); as for `O=C(CSc1ccccc1)Nc1ccc(NC(=O)c2ccco2)cc1`, 9.65% (inactive).
Then `Cc1cc(C)n(CCCN)n1`, with -3.05% (inactive); and `COc1ccc(-n2c(SCC(=O)c3ccc4c(c3)NC(=O)CO4)nc3ccccc3c2=O)cc1OC`, with -1.55% (inactive).
As for `Cc1onc(-c2ccccc2)c1C(=O)Sc1ccc(C(F)(F)F)cn1`, the figure is 94.8% (active); as for `O=c1cc(CN2CCN(Cc3ccccc3)CC2)nc2sccn12`, 12% (inactive); as for `COc1ccc(-c2nc3sc(-c4ccc(OC)cc4)nc3s2)cc1`, 84.3% (active).
On to `CNC(=O)c1cc2c(n(-c3ccccc3)c1=O)CC(C)(C)CC2=O`, for which the inhibition was 72.9% (inactive).
Then `CCn1cnc2cc(NCc3ccccn3)ccc21`, with -5.05% (inactive).
`CCN(CC)c1ccc(-n2nc3cc(C)c(NC(C)=O)cc3n2)cc1`: the inhibition was 88.6% (inactive).
Then `COc1ccc(Cc2nnc(SCC(=O)Nc3ccc(S(=O)(=O)N4CCCCCC4)cc3)o2)cc1`, with -15.5% (inactive).
Then `CC(C)(C)c1nc(=S)[nH][nH]1`, with 59.2% (active).
As for `COC(=O)c1cccc(Cn2nc(C)c(Cl)c2C)c1`, the figure is -1.2% (inactive); as for `O=C1c2ccccc2C(=O)N1CNc1ccccc1C1CC1`, -16.8% (inactive).
Turning to `c1ccc(Cc2nn3c(Cn4cnc5ccccc54)nnc3s2)cc1`, the inhibition is 65.2% (active).
Then `O=C(c1ccco1)N1CCCCCCC1`, with -14.8% (inactive); and `CCCCNC(=O)c1cccc(OC)c1`, with -2.5% (inactive); and `O=C(NCC1CCN(c2ccc(S(=O)(=O)N3CCOCC3)cc2)CC1)Nc1cccc(F)c1`, with -7.4% (inactive).
`Cc1nc2cccc[n+]2c(-c2ccccc2)c1C`: the inhibition is -10.6% (inactive).
As for `CC1(C)CC(=O)C(Sc2ccc(Cl)cc2)=C(N2CCOCC2)C1`, the figure is 4.9% (inactive); as for `N#CC(C#N)=CNCCc1ccncc1`, -4.8% (inactive); as for `COc1ccc(Cc2nnc(SC)[nH]c2=O)cc1`, 10.6% (inactive).
As for `CCOc1ccc2c(c1)sc1nc(=O)n(-c3ccccc3)c(=O)n12`, the inhibition was 3.85% (inactive).
As for `O=C(O)CCCN1C(=O)/C(=C2\SC(=S)N(CCCC(=O)O)C2=O)SC1=S`, the figure is 88.5% (active); as for `CC(NC(=O)c1ccccc1NC(=O)c1ccco1)C(=O)NN(c1ccccc1)c1ccccc1` (centres undefined), 31.5% (inactive); as for `Cc1onc(-c2ccccc2)c1C(=O)Nc1cccc(C(F)(F)F)c1`, -4.15% (inactive).
As for `Cc1ccccc1NC(=O)COC(=O)c1ccccc1`, the figure is 16.1% (inactive); as for `CC(C)(C)c1ccc(CSc2nc3c(c(=O)[nH]2)CCC3)cc1`, 81.7% (active); as for `CCOC(=O)c1c(-n2cnnn2)sc(C)c1C`, 589% [above what the read-out allows, likely interference] (inactive).
Then `CNC(=O)Cc1nnc(-c2ccc(C)cc2)o1`, with -6.1% (inactive); and `FC(F)(F)c1cccc(-n2c(-c3ccncc3)n[nH]c2=S)c1`, with 6% (inactive); and `O=C(OCCCn1c(=O)[nH]c2ccccc21)c1ccc(S(=O)(=O)N2CCOCC2)cc1`, with -5% (inactive).
Regarding `Cc1nc(SCC(=O)c2ccc(NS(C)(=O)=O)cc2)n(C2CCCCC2)c1C`, the inhibition was -5.8% (inactive).
Then `NC1=NC(=O)C(Cc2cccc(Cl)c2)S1` (centres undefined), with 0.55% (inactive); and `CC(C)Cn1nccc1N`, with -12% (inactive).
As for `S=c1[nH]nc(-c2ccncc2)n1/N=C/c1cccnc1`, the figure is -6.8% (inactive) and -8.55% (inactive); as for `CC1=C(C(=O)OC2CCCC2)C(c2cc3c(cc2Cl)OCO3)C2=C(CCCC2=O)N1` (centres undefined), 116% (inactive).
Then `N=C1N=C(N)C(Cc2ccccc2)S1` (centres undefined), with 84.2% (active).
As for `CCOC(=O)Cc1n[nH]c(=S)n1C1CCCC1`, the inhibition was 13.4% (inactive).
Then `CC1CCCCC1NC(=O)COc1ccc(C#N)cc1` (centres undefined), with -7.1% (inactive); and `S=c1[nH]nc(COc2ccccc2)o1`, with 64% (active) and 19.4% (inactive).
For the molecule `Oc1c(C(c2cccnc2)N2CCOCC2)ccc2cccnc12` (centres undefined), the inhibition was 91.7% (active).
Then `COc1cc(Br)c(CC(=O)N2CCOCC2)cc1OC`, with -8.25% (inactive); and `CCc1ccccc1NC(=O)CSc1nc2c(c(=O)[nH]1)CCC2`, with 9.6% (inactive).
Then `c1ccc(Nc2nncs2)cc1`, with 12.9% (inactive); and `O=C(CSc1nnc(-c2cccs2)n1-c1ccccc1)OC1CCS(=O)(=O)C1` (centres undefined), with -45% (inactive).
As to `O=C1C=CC(=O)N1c1ccc(N2CCCCC2)cc1`, the inhibition was 99.7% (active).
As for `Cc1ccc(-n2c(SC(C)C(=O)NC(N)=O)nc3ccccc32)cc1` (centres undefined), the figure is -6.15% (inactive); as for `COC(=O)c1cc(Cl)cc(Cl)c1O`, -95.7% (inactive).
Then `CC(C)n1nc(C(N)=O)c2ccccc2c1=O`, with 14.1% (inactive); and `CCn1c(O)c(/C=N/N=C2/C(=O)N(C)c3ccccc32)c(=O)n(CC)c1=S`, with 7.05% (inactive).
Then `CCCn1c(SC(C(=O)NC(=O)NC)c2ccccc2)n[nH]c1=O` (centres undefined), with -3.85% (inactive).
`NC(=S)CC(=O)NCc1ccccc1`: the inhibition was 65.2% (inactive).
As for `CCS(=O)(=O)Nc1ccc(Cl)cn1`, the inhibition is 89.8% (inactive).
As for `CNC(=O)O/N=C/c1nn(C(C)=O)cc1Br`, the figure is 2.45% (inactive).
Then `CCn1c(C(C)C)n[nH]c1=S`, with 2.75% (inactive).
For `COc1ccccc1C(=O)CSc1cccc[n+]1[O-]`, the inhibition was -9.25% (inactive).
In the case of `COc1cccc(N2C(=O)/C(=C/c3ccsc3)C(=O)NC2=S)c1`, the inhibition was 29.9% (inactive).
As for `C=C(C)CNC(=S)N1CCNCC1`, the figure is -14.4% (inactive); as for `CC(C)n1c(-c2ccncc2)n[nH]c1=S`, 93.6% (active); as for `CCN(CC)c1ccc(C=C(C#N)C#N)c(OC(C)=O)c1`, -99.2% (inactive).
Turning to `CCOC(=O)N1CCN(C(=O)COC(=O)c2cccc(S(C)(=O)=O)c2)CC1`, the inhibition was -7.25% (inactive).
As for `O=C(c1ccc(Cl)cc1)N1CCCC1`, the figure is -5.1% (inactive).

These data come from PubChem BioAssay AID493033 (ICCB-Longwood Screening Facility, Harvard Medical School, 2011).
